Results on nine compounds are retold here after PubChem BioAssay (NCATS).

SMILES strings stand for the structures. Several values for one entry are separate records, joined by “and”; a condition that tells them apart may be missing. Identical values can stand only once. Results filed as inconclusive are left out. Activity calls are given as the source filed them. Unless noted, how the calls were made is not given here.

The nature of test [1]: qHTS assay for cell viability of HEK293 cells (AID 743288; active means well fitted curve in the direction sought with a large enough effect; an effect the other way counts as inactive or inconclusive; further: on the % scale 0 is the no-effect control and ±100 the full control effect; nearly all actives have a fitted effect of over 50% in size). The following applies: ATP luminescence (CellTiter-Glo), 18 h; max response: stronger effect = lower value. The method, boiled down: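 Viable-cell counts were inferred from luciferase-based ATP content in HEK293 cells seeded at 2,000/well, pre-incubated ≥5 h, then dosed with DMSO-solubilised compounds for 18 h at 37 C.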
A short description of test [2]: qHTS assay for cell viability of the p53RE-bla HCT-116 cell line (AID 743292; active means well fitted curve in the direction sought with a large enough effect; an effect the other way counts as inactive or inconclusive; further: on the % scale 0 is the no-effect control and ±100 the full control effect; nearly all actives have a fitted effect of over 55% in size). To be noted: p53RE-bla HCT-116 viability, ATP luminescence, 16 h; series mostly up to 95 µM. The gist of the method:
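After plating at 4,000 cells per well and a 5 h rest at 37 C, HCT-116 cells carrying p53RE-bla received test chemicals in DMSO. Sixteen hours later at 37 C, CellTiter-Glo was added and luminescence recorded following 30 min at room temperature.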

Test [3] can be described thus: High-throughput drug toxicity screening in the BPDCN cell line Gen2.2 (AID 1224824).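 Further: cells exposed to compounds for 48 h before reading.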 To be noted: Gen2.2 BPDCN cells; at 45.8 µM (top of the series) unless noted. The gist of the method: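 Seed 500 exponentially growing Gen2.2 cells/well; add compounds by pin tool; incubate 48 h, 37 °C, 5% CO2; add CellTiter-Glo, 15 min RT; read luminescence. % activity vs DMSO (100%) and bortezomib (0%).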

The nature of test [4]: qHTS profiling of the MIPE4 collection as inhibitors of Plasmodium falciparum (3D7) proliferation (AID 743344).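 Further: scaled between DMSO vehicle wells and 0.29 µM artemisinin as full inhibition.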 The following applies: P. falciparum 3D7 in erythrocytes, SYBR Green DNA fluorescence, 72 h; at 28.5 µM (top of the series) unless noted. The method, boiled down: (§1)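 Parasite DNA was quantified by SYBR Green I fluorescence (ex 485, em 535 nm) after overnight lysis in saponin/Triton buffer at room temperature. Cultures at 0.3% parasitemia and 2.5% hematocrit were first exposed to compound for 72 h at 37 C; signals were normalised to artemisinin (0.29 uM) and vehicle wells.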

The nature of test [5]: qHTS profiling of the MIPE4 collection as inhibitors of Plasmodium falciparum (DD2) proliferation (AID 743345). To be noted: P. falciparum Dd2 in erythrocytes, SYBR Green DNA, 72 h; at 28.5 µM (top of the series) unless noted. The gist of the method:
as §1

A short description of test [6]: qHTS profiling of the MIPE4 collection as inhibitors of Plasmodium falciparum (DD2) proliferation (Rep 2) (AID 743346). The following applies: P. falciparum Dd2 in erythrocytes, SYBR Green DNA, 72 h; at 28.5 µM (top of the series) unless noted. The method, boiled down: as §1
Test [7] can be described thus: qHTS profiling of the MIPE4 collection as inhibitors of Plasmodium falciparum (HB3) proliferation (AID 743347).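 Further: plate controls were DMSO vehicle wells for no effect and artemisinin wells for full effect.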 To be noted: P. falciparum HB3 in erythrocytes, SYBR Green DNA, 72 h; at 28.5 µM (top of the series) unless noted. The method, boiled down: as §1
Test [8] in a line: qHTS profiling for inhibitors of Plasmodium falciparum (3D7) proliferation (AID 743322).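 Further: infected erythrocytes exposed to compound for 72 h before lysis; 100% = DMSO vehicle wells and 0% = 0.29 µM artemisinin.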 To be noted: P. falciparum 3D7 proliferation; at 28.7 µM (top of the series). The gist of the method: as §1
A short description of test [9]: qHTS profiling for inhibitors of Plasmodium falciparum (DD2) proliferation (AID 743323). The following applies: lower = more inhibition; at 28.7 µM (top of the series). The gist of the method:
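SYBR Green fluorescence (ex 485, em 535 nm) of lysed cultures gives parasite DNA content; wells normalized to artemisinin (0.29 uM) and DMSO controls. Infected red cells: 0.3% parasitemia, 2.5% hematocrit, 72 h, 37 C.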

Test [10] is described as follows: qHTS profiling for inhibitors of Plasmodium falciparum (HB3) proliferation (AID 743324; active means well fitted curve in the direction sought with a large enough effect; an effect the other way counts as inactive or inconclusive;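 further: 100% = DMSO vehicle wells and 0% = artemisinin-treated control wells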). The following applies: Plasmodium falciparum HB3 blood-stage proliferation; at 28.7 µM (top of the series). The gist of the method:
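SYBR Green fluorescence (485 ex/535 em) of lysed cultures, incubated overnight at room temperature in the dark, quantifies parasite DNA. Infected erythrocytes at 0.3% parasitemia and 2.5% hematocrit were exposed 72 h; values normalized to DMSO and 0.29 uM artemisinin controls.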

In the case of `Cc1cc(NS(=O)(=O)c2ccc(N)cc2)no1`, the max response in test [1] is -9.46% (inactive). The Potency entry in test [2] was “inactive”. For the same compound, the cell viability, % of control (lower = more cytotoxic) in test [3] was 56.5%.
`CCc1cc(C(N)=S)ccn1`: the max response in test [1] was 6.59% (inactive) and -10.6% (inactive). Further, the Potency entry in [2] was “inactive”. The parasite growth, % of DMSO control in test [4] turned out to be 4.85%. Further, the parasite growth remaining, % of DMSO control (lower = more inhibition) in test [5] stood at 10.5%. For the same compound, in [6], the parasite growth, % of control (lower = inhibition) amounted to 6.58%. This compound also had a growth, % of control in test [7] of 2.68%. Moreover, in [3], the cell viability, % of control (lower = more cytotoxic) turned out to be 139%.
On to `Cc1noc(NS(=O)(=O)c2ccc(N)cc2)c1C`, for which the max response in [1] is -2.22% (inactive) and 5.06% (inactive). Moreover, the Potency entry in [2] was “inactive”. The compound further returned a parasite growth, % of DMSO control in [4] of 96.2%. For the same compound, in [5], the parasite growth remaining, % of DMSO control (lower = more inhibition) amounted to 98.9%. Further, the parasite growth, % of control (lower = inhibition) in test [6] came out at 103%. The cell viability, % of control (lower = more cytotoxic) in [3] worked out at 138%.
For `CC(C)OC(=O)OCOP(=O)(CO[C@H](C)Cn1cnc2c(N)ncnc21)OCOC(=O)OC(C)C`, in [3], the cell viability, % of control (lower = more cytotoxic) is 162%.
`C[C@]12C=CC(=O)C=C1CC[C@@H]1[C@@H]2C(=O)C[C@@]2(C)[C@H]1CC[C@]2(O)C(=O)CO`: the max response in test [1] is 0.765% (inactive). In [2], the Potency result was “inactive”. This compound registered a parasite growth, % of DMSO control in [4] of 93.3% [at 9.64 µM]. Moreover, in [5], the parasite growth remaining, % of DMSO control (lower = more inhibition) came to 95.7% [at 9.64 µM]. The parasite growth, % of control (lower = inhibition) in test [6] worked out at 82.6% [at 9.64 µM]. The cell viability, % of control (lower = more cytotoxic) in test [3] turned out to be 158% [at 23.2 µM].
Take `CC(C)C[C@H](NC(=O)[C@H](CCc1ccccc1)NC(=O)CN1CCOCC1)C(=O)N[C@@H](Cc1ccccc1)C(=O)N[C@@H](CC(C)C)C(=O)[C@@]1(C)CO1`: the remaining parasite growth % (stronger effect = lower value) in [8] is -0.503%. Moreover, the activity, percent of control in [9] is -1.29%. Further, the remaining proliferation (% of control), lower = more inhibition in test [10] amounted to 0.46%. The compound also returned a parasite growth, % of DMSO control in test [4] of 5.1%. The parasite growth remaining, % of DMSO control (lower = more inhibition) in test [5] came to 7.08%. Also, the parasite growth, % of control (lower = inhibition) in [6] amounted to 9.09%. In addition, the cell viability, % of control (lower = more cytotoxic) in test [3] turned out to be 5.77%.
For `N[C@@H](Cc1ccc(O)c(O)c1)C(=O)O`, the max response in test [1] is 4.23% (inactive). Also, the Potency entry in test [2] is “inactive”. In [4], the parasite growth, % of DMSO control was 85.4%. In addition, in [5], the parasite growth remaining, % of DMSO control (lower = more inhibition) came to 114%. For the same compound, the parasite growth, % of control (lower = inhibition) in [6] stood at 64.9%. In [7], this compound showed a growth, % of control of 84%. The cell viability, % of control (lower = more cytotoxic) in [3] came to 94.2%.
For `Cc1ccnc2c1NC(=O)c1cccnc1N2C1CC1`, the max response in test [1] is -6.97% (inactive). The Potency result in test [2] is “inactive”. For the same compound, in [3], the cell viability, % of control (lower = more cytotoxic) came out at 1.63%.
With `OC(Cn1cncn1)(Cn1cncn1)c1ccc(F)cc1F`, the max response in test [1] is -6.93% (inactive). The Potency entry in test [2] is “inactive”. In test [5], the parasite growth remaining, % of DMSO control (lower = more inhibition) is 101%. In [3], the cell viability, % of control (lower = more cytotoxic) was 66.2%.
